# Experimental data as given in PubChem BioAssay AID1814 (Broad Institute, 2009).
# Out of some 300,000 compounds screened, about 22,000 (7.3%) were called active. About 2% were inconclusive and are not listed. Cut-off read from the data, not from the text of the source: active = activity score below about -60%; inconclusive = mostly about -28% to -61%; inactive = positive scores. This excerpt belongs to a sample that is enriched for actives.
# Assay: Activators working through SNCA 5'UTR binding (MLPCN) (AID 1814)
# Details: alpha-synuclein 5'UTR reporter, activators screen; hits give low values; tested at 7.5 µM
row,Compound,activity score
1,Cc1ccc(/C=N/NC(=S)NC2CCCCC2)o1,-135% (active)
2,Fc1cccc(Cl)c1CSc1ccc(-c2ccco2)nn1,-172% (active)
3,CC(Cc1cccs1)NC(=O)c1cccc(Cl)c1 (stereo unspecified),-95.5% (active)
4,COc1ccc2nc(NC(=O)c3ccc(Br)s3)sc2c1,-209% (active)
5,Nc1nc(-c2sc3nc4c(cc3c2N)CCCC4)nc(N2CCOCC2)n1,-113% (active)
6,COc1cc(/C=N/Nc2nc3ccccc3s2)ccc1O,-82.9% (active)
7,Cc1cc(Br)ccc1NC(=S)NC1CCCC1,-66.7% (active)
8,CCn1c(=N)n(CC(=O)c2cccc(OC)c2)c2ccccc21,-124% (active)
9,N#Cc1ccc(C2N=C(c3ccccc3)NO2)cc1 (stereo unspecified),-107% (active)
10,O=C(/C(=C/c1cccc(Cl)c1)c1nc2ccccc2[nH]1)c1ccccc1,-338% (active)
11,O=C(CSc1ccc(-c2ccc(-n3cccn3)cc2)nn1)Nc1ccc([N+](=O)[O-])cc1,-99.7% (active)
12,CC(C)CNC(=S)NC(=O)c1ccc(Cl)cc1,-111% (active)
13,CCOC(=O)c1c(C)nc(-c2ccccc2)nc1NC(=O)C(C)C,-83.8% (active)
14,Cc1ccc(-n2c(C)cc(/C=C(\C#N)C(=O)NCC3CCCO3)c2C)cc1 (stereo unspecified),-133% (active)
15,O=C(CN1CCCCCC1)Nc1c(Cl)cc(Cl)cc1Cl,-86.3% (active)
16,COC(=O)c1c(NC(=O)c2cccs2)sc2c1CCCC2,-128% (active)
17,O=C1c2ccccc2S(=O)(=O)c2cc(N3CCN(c4ccccn4)CC3)ccc21,-68.6% (active)
18,COc1ccc(/C=C/C(=O)Nc2cccnc2)cc1OC,-72.4% (active)
19,O=C(CN1C(=O)C2C3C=CC(C3)C2C1=O)Nc1nc(-c2ccccn2)cs1 (stereo unspecified),82.4% (inactive)
20,Cc1ccnc2nc(C(=O)Nc3nnc(-c4ccccc4)o3)nn12,-72% (active)
21,Cc1ccc(SCC(=O)c2cc(C)c(OC(=S)N(C)C)c(C)c2)cc1,-155% (active)
22,Cc1csc(NC(=O)Nc2ccccc2[N+](=O)[O-])n1,-255% (active)

row,Compound,activity score
1,CCOC(=O)c1sc(=NC(=O)/C=C/c2cccs2)n(C)c1C,-201% (active)
2,COc1ccc(Cc2nnc(NC(=O)c3ccc(OC)cc3OC)s2)cc1,-62.4% (active)
3,O=C(NCCc1ccccc1)c1ccc2c(c1)N(Cc1ccccc1)CCS2,-105% (active)
4,Cc1cc(Cl)nc(NC(=O)Nc2cccc(Cl)c2)n1,-64.7% (active)
5,c1ccc(CSc2nnc(-c3ccco3)n2Cc2ccccc2)cc1,-126% (active)
6,Cc1cc(=O)oc2cc(OCC3CC(c4ccccc4Cl)=NO3)ccc12 (stereo unspecified),-132% (active)
7,CC(C)Cc1cc(C(=O)NCCc2ccccc2)no1,-169% (active)
8,CCN1/C(=C\c2ccc3ccccc3[n+]2CC)Sc2cc(C)ccc21,-332% (active)
9,COc1cccc(C(=O)Nc2cc3c(cc2Br)OCCCO3)c1,-98.2% (active)
10,COc1ccc(CNc2ccc3c(c2)CCC3)cc1OC,-177% (active)
11,Brc1ccc2c(c1)[C@H]1OCC[C@H]1[C@@H](c1cccs1)N2,72.2% (inactive)
12,CCOC(=O)c1ccc(NC(=O)Cc2cccs2)cc1,-126% (active)
13,CC1CCC(NC(=O)CNC(=O)c2ccc3ccccc3c2)CC1 (stereo unspecified),-74% (active)
14,COc1ccc(NC(=O)/C(Cl)=C(/Cl)S(=O)Cc2ccc(C)cc2)cn1 (stereo unspecified),106% (inactive)
15,CCOC(=O)c1cnc(Nc2nc3ccccc3o2)nc1CSC(=S)N1CCCCC1,-133% (active)
16,Cc1cc2nc(-c3ccc(NC(=O)c4cccnc4)cc3)oc2cc1C,-164% (active)
17,CC[C@H]1CN2CCc3cc(OC)c(OC)cc3[C@@H]2C[C@@H]1C[C@H]1NCCc2cc(OC)c(OC)cc21,109% (inactive)
18,COc1ccc(C(=O)NC2=NCCS2)c(OC)c1,-111% (active)
19,COc1ccc(C2=NN(C(C)=O)C(c3ccccc3)C2)cc1 (stereo unspecified),-63.9% (active)
20,CC(C)=CCc1c(O)c(CC=C(C)C)c2occ(-c3ccc(O)cc3)c(=O)c2c1O,-75.6% (active)
21,c1ccc(Nc2nc(-c3ccncc3)cs2)nc1,-108% (active)
22,Cc1cc(O)c(NC(=O)c2ccc(C)c([N+](=O)[O-])c2)cc1C,-110% (active)

row,Compound,activity score
1,Cc1cccc(C(=O)Nc2ccc(Oc3cnccn3)cc2)c1,-86.6% (active)
2,COc1ccc(C(=NN)c2ccc(OC)cc2)cc1,-133% (active)
3,NC(=O)Nc1ccccc1C(=O)NCCc1ccccc1,-90.2% (active)
4,CCCC(=O)N=c1sc2cccc(F)c2n1C,-76.7% (active)
5,O=c1cc(-c2ccccc2)[nH]c2cc(F)ccc12,93.3% (inactive)
6,Cc1cccn2c(=O)c3cc(C(=O)NCCN4CCOCC4)c(=N)n(Cc4cccnc4)c3nc12,97% (inactive)
7,O=C(CSC(=S)N1CCCCC1)c1c(F)cccc1F,-175% (active)
8,N/C(=N\OC(=O)CC1CCCCC1)c1ccccc1,-116% (active)
9,CC(C)(C)c1ccc(C(=O)CSc2ncn[nH]2)cc1,-158% (active)
10,O=C(CCc1ccccc1)Nc1ncc([N+](=O)[O-])s1,-165% (active)
11,Nc1c(C(=O)c2cccs2)sc2nsc(SCCN3CCCCC3)c12,-213% (active)
12,COc1ccc(Nc2oc(-c3ccccc3Cl)nc2C#N)cc1,-108% (active)
13,CC(C)c1cc(C(=O)N/N=C/C(Br)=C/c2ccccc2)n[nH]1,-105% (active)
14,N/C(=N\OC(=O)Cc1ccc([N+](=O)[O-])cc1)c1ccccn1,-161% (active)
15,CC(=O)c1sc(N/N=C/c2ccc(C(C)C)cc2)nc1C,-149% (active)
16,O=C(NC(=S)NC1CCCCC1)c1ccc(Cl)cc1,-160% (active)
17,Cc1ccc(S(=O)(=O)/N=C(/Nc2ccccn2)c2ccc(Cl)cc2)cc1,-118% (active)
18,Brc1ccccc1/C=N/Nc1nc2ccccc2o1,-126% (active)
19,Fc1ccccc1COc1cccc2cccnc12,-134% (active)
20,Fc1cc(F)c2nc(Nc3nc4c(F)cccc4s3)sc2c1,-218% (active)
21,O=C(N/N=C/C=C/c1ccco1)c1cccs1,-86.4% (active)
22,Cc1nn2c3cc(N4CCOCC4)ccc3nc2c2ccccc12,-149% (active)

row,Compound,activity score
1,O=C(CSC1=NCCS1)Nc1nc(-c2ccccc2)cs1,-83% (active)
2,CCC(C)(C)c1ccc(Oc2ccc(NC(=O)COC(=O)C3=COCCO3)cc2)cc1,90.6% (inactive)
3,CCOc1ccc(C(=O)Nc2cccc(SC)c2)cc1,-168% (active)
4,O=C(CC1SCCNC1=O)Nc1ccc(Cl)c(Cl)c1 (stereo unspecified),-77.7% (active)
5,COc1ccc(C2NC(=O)c3ccccc3N2)cc1 (stereo unspecified),-70.6% (active)
6,Cc1ccc(NC(=S)NC2CCCC2)cc1,-65.1% (active)
7,Cn1c(=O)n(C)c2cc(C(=O)Nc3ccc4c(c3)OCO4)ccc21,-191% (active)
8,O=C(Nn1c(SCc2ccc([N+](=O)[O-])cc2)nc2ccccc2c1=O)c1ccc(F)cc1,-81.2% (active)
9,CCOC(=O)c1cc2n(c1C)-c1ccccc1C2=O,-108% (active)
10,COc1cc2ccccc2cc1C(=O)Nc1nc(C)c(C(C)=O)s1,-106% (active)
11,CC1CCCN(c2ccc(C(=O)NCCc3ccccc3)cn2)C1 (stereo unspecified),-104% (active)
12,CC(=O)NCC(=O)N1CCC(n2nccc2NC(=O)CCCc2ccccc2)CC1,-67.3% (active)
13,O=C(/C=C/c1cnc2ccccc2n1)NC1CCCCCC1,-94.3% (active)
14,O=C(Nc1cccc([N+](=O)[O-])c1)c1ccc2c(c1)OCO2,-99.5% (active)
15,Cc1c(C(N)=O)sc2ncn(CCOc3ccccc3)c(=O)c12,-66.2% (active)
16,Cc1nn2cc(-c3ccc(Cl)cc3)cnc2c1Br,-110% (active)
17,O=C(Nc1ccccc1)c1ccc2nsnc2c1,-119% (active)
18,O=C(Cc1ccccc1)NCc1ccc(F)cc1,-66.4% (active)
19,O=C(CSc1cccc[n+]1[O-])c1ccc(-c2ccccc2)cc1,-146% (active)
20,O=C(Nc1ccc(Cl)c(Cl)c1)N1CC=C(c2ccccc2)CC1,-65.8% (active)
21,O=c1c(-c2cccc(Cl)c2)c[nH]n1-c1ccccc1,-74.9% (active)
22,O=C(c1cnn(-c2ccc(Cl)cc2)c1)c1ccccc1O,-238% (active)

row,Compound,activity score
1,S=C(NCCc1ccccc1)NCC1CCCO1 (stereo unspecified),-78.2% (active)
2,Cc1nc2ccccc2nc(=O)c1NNc1ccc([N+](=O)[O-])cc1,-109% (active)
3,O=c1c(-c2ccccc2)coc2cc(O)ccc12,-128% (active)
4,Cc1ccc(NC(=O)c2sccc2C)cc1[N+](=O)[O-],-217% (active)
5,CC(C)c1cc(C(N)=O)c(NC(=O)c2cccc(COc3ccc(Br)cc3)c2)s1,-194% (active)
6,COc1ccc(C(=O)NCCSc2ccccc2C)cc1,-113% (active)
7,Cc1[nH]c(=O)c(C(=O)/C=C/c2ccccc2)c2c1CCCC2,-146% (active)
8,COc1ccc(-c2cn3cccnc3n2)cc1,-75.4% (active)
9,COc1ccccc1C1=Nc2cccc3cccc(c23)N1,-62.4% (active)
10,CCN1CCN(C(C(=O)NC2CCCC2)c2cc3c(cc2[N+](=O)[O-])OCO3)CC1 (stereo unspecified),-63% (active)
11,Cc1cccc(C(=O)Nc2ccc3c(c2)C(=O)N(CC(C)C)C3=O)c1,-149% (active)
12,Nc1nonc1-c1noc(-c2ccc(Br)o2)n1,-80.6% (active)
13,CN(C)c1ccnc2sc(C(=O)c3ccccc3)c(N)c12,-138% (active)
14,COc1cccc(C(=O)NNC(=O)c2cccc(F)c2)c1,-79.5% (active)
15,O=C(c1cccs1)N1CCCC(c2nc(-c3ccc(F)cc3)no2)C1 (stereo unspecified),-91.6% (active)
16,CCCCC(O)(CCCC)C(=O)NN(C(=O)CCl)c1ccccc1,-67.8% (active)
17,CC(C)CCC(C)NC(=O)c1ccc2nccnc2c1 (stereo unspecified),-75.9% (active)
18,O=C(Nc1ccc(O)cc1)c1ccc(NC(=O)c2ccco2)cc1,-72.7% (active)
